Hits are enriched below; roughly 17% of the tested compounds scored in any of these assays.
HT1080NT lethal: kills 2HG-producing HT-1080-NT fibrosarcoma cells; HT-1080-NT fibrosarcoma viability, CellTiter-Glo ATP luminescence, 48 h; Potency, µM (titrated, usually from 46.1 µM), for inactives: at the highest dose activity, negative = less viability, actives largely listed as cytotoxic; 360,000 compounds, 1.6% hits; AID 686970;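 note: NT is the 2HG producing partner of a matched IDH1 knockdown line; 0% = DMSO-treated cells and -100% = media-only wells without cells; nearly all actives have a fitted effect of over 55% in size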
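Viability by CellTiter-Glo luminescence after 48 h compound exposure at 37C of HT-1080-NT cells (750/well, RPMI, 5% FBS). % activity scaled between DMSO wells and medium-only wells, then curve-fitted and categorized by curve class.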
HepG2 viability: HepG2 cytotoxicity, counter-screen for TGF-b inhibitors; HepG2 CAGA-GFP viability, ATP luminescence, 18 h; Potency, µM (top dose mostly 46.1 µM), without a hit: at the highest dose activity change, negative = cytotoxicity, usual class: cytotoxic; 410,000 compounds, 0.76% hits; AID 588856
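HepG2 CAGA-GFP cells (1000/well, DMEM with 1% FBS) received compound, then TGF-beta at 500 pg/mL final, and were incubated 18 hours at 37 degrees C. Viability was read by CellTiter-Glo luminescence. Media-only wells were set as complete cell-killing and DMSO as no toxicity.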
TGFb inhibitor: blocks TGF-b signaling; HepG2 CAGA-GFP TGF-b/SMAD3 reporter, GFP fluorescence, 18 h; TGF-beta stimulated, 500 pg/mL final; Potency, µM (series often up to 46.1 µM), without a hit: at the top dose activity, negative = inhibition, usual class: inhibitors; 410,000 compounds, 1.2% hits; note: % is set by controls: 0 for no effect and ±100 for the full control effect; nearly all actives have a fitted effect of over 65% in size
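Using HEPG2 CAGA-GFP reporter cells at 1000 cells/well, we pinned test compounds, stimulated with recombinant TGF-beta (500 pg/mL final) and measured total well GFP after 18 h.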
TDP1 cell noCPT: qHTS for Inhibitors of human tyrosyl-DNA phosphodiesterase 1 (TDP1): qHTS in cells in absence of CPT | 420,000 compounds, 15% hits | DT40 Tdp1-/- hTDP1 cells, no CPT, ATP luminescence, 48 h | Potency, µM (highest dose often 46.2 µM), inactives show at the highest dose activity change, negative = growth inhibition, hits mostly inhibitors | AID 686978, 2013; note: % is set by controls: 0 for no effect and ±100 for the full control effect; nearly all actives have a fitted effect of over 55% in size
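No-CPT arm: Tdp1-/-;hTDP1 DT40 cells (400/well) plus compounds, incubated ≥48 hr at 37 °C. Readout CellTiter-Glo luminescence.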
DT40 TDP1 CPT: growth inhibition of DT40 Tdp1-/-;hTDP1 cells with camptothecin (screen for TDP1 inhibitors); chicken DT40 Tdp1-/-;hTDP1 cells + 20 nM CPT, ATP luminescence, 48 h; Potency, µM (highest dose often 46.2 µM), without a hit: at the highest dose activity change, negative = growth inhibition, usual class: inhibitors; 420,000 compounds, 12% hits; AID 686979; note: % is set by controls: 0 for no effect and ±100 for the full control effect; nearly all actives have a fitted effect of over 55% in size
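Chicken DT40 Tdp1-/- cells stably complemented with human TDP1 were seeded at 400 cells/well in medium containing 20 nM camptothecin, exposed to pin-transferred compounds, and grown at 37 °C for at least 48 hr. Viability was read as ATP luminescence.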
HT1080 IDH1KD tx: toxicity to HT-1080 IDH1 knockdown cells (counter line); HT-1080 IDH1 knockdown viability, ATP luminescence, 48 h; Potency, µM (highest dose often 46.1 µM), for the others: at the top dose activity, negative = toxicity, actives largely listed as cytotoxic; 360,000 compounds, 2% hits; AID 686971;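 note: 0% = DMSO wells and -100% = cell-free medium wells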
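Luminescent ATP read-out (CellTiter-Glo, 10 min at room temperature) after 48 h compound exposure at 37 °C gave viability of IDH1-knockdown HT-1080 cells. Activity was normalised to DMSO and cell-free wells, then fitted as concentration-response curves.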
Active calls of the source: *. Calls come from the whole dose curve; as a rule, active = well fitted curve in the direction sought with a large enough effect; inconclusive = small, poorly fitted or top-dose-only effect, or another doubt; inactive = no such curve, though single readings can be large; an effect the other way counts as inactive or inconclusive. Potency is the fitted concentration of half-maximal effect.

`NS(=O)(=O)c1ccc(-c2cccc(/C=C3\SC(=O)NC3=O)c2)cc1` gave HT1080NT lethal 5%, HepG2 viability -10%, TGFb inhibitor -11%, TDP1 cell noCPT inconclusive, DT40 TDP1 CPT inconclusive and HT1080 IDH1KD tx -18%.
COC(=O)c1cccc(C23CC4(C2)[C@H](CN(Cc2ccc(-c5ccccc5)cc2)[C@@H]4c2ccccc2)C3c2ccccc2)c1 (stereo partly drawn) was read as HT1080NT lethal 4%, HepG2 viability -21%, TGFb inhibitor -20%, TDP1 cell noCPT inconclusive, DT40 TDP1 CPT -15% and HT1080 IDH1KD tx 0%.
Cc1ccc(NC(=O)c2nc[nH]c2C(=O)N2CCN(C(=O)OC(C)(C)C)CC2)cc1 was read as HT1080NT lethal 14%, HepG2 viability -2%, TGFb inhibitor 5%, TDP1 cell noCPT inconclusive, DT40 TDP1 CPT inconclusive and HT1080 IDH1KD tx 9%.
O=c1c2c3c(sc2n(Cc2cc(=O)n4ccccc4n2)c(=O)n1-c1ccc(Cl)cc1)CCC3 was read as HepG2 viability -1%, TGFb inhibitor -10%, TDP1 cell noCPT -24% and DT40 TDP1 CPT -7%.
Screening COc1ccc(S(=O)(=O)N(C)C)cc1NCC(=O)Nc1ccc(Br)cc1F returned HT1080NT lethal -5%, HepG2 viability -9%, TGFb inhibitor 0%, TDP1 cell noCPT 29µM*, DT40 TDP1 CPT 13µM* and HT1080 IDH1KD tx -14%.
For C=CCN1C(=O)C(Cc2ccccc2)SC1=Nc1ccc(C(=O)O)cc1 (stereo not drawn) the results were HT1080NT lethal 9%, HepG2 viability 0%, TGFb inhibitor 17%, TDP1 cell noCPT -1%, DT40 TDP1 CPT 15% and HT1080 IDH1KD tx 3%.
`Cc1ccc(OCC(=O)Nc2ccon2)c([N+](=O)[O-])c1` gave HT1080NT lethal 10%, HepG2 viability -34%, TGFb inhibitor 0%, TDP1 cell noCPT 1%, DT40 TDP1 CPT -1% and HT1080 IDH1KD tx 10%.
`Cc1cc(Nc2ccc([N+](=O)[O-])cc2)nc2ccccc12` gave HT1080NT lethal inconclusive, HepG2 viability 2%, TGFb inhibitor -9%, TDP1 cell noCPT -7%, DT40 TDP1 CPT 0% and HT1080 IDH1KD tx inconclusive.
`Cn1c(C(=O)NCCN2CCOCC2)cc2c(=O)n(C)c3ccccc3c21` gave HT1080NT lethal -9%, HepG2 viability 2%, TGFb inhibitor 15%, TDP1 cell noCPT -16%, DT40 TDP1 CPT inconclusive and HT1080 IDH1KD tx 0%.
Screening O=C(NCCN1CCOCC1)c1ccccc1-c1ccccc1 returned HT1080NT lethal 9%, HepG2 viability -2%, TGFb inhibitor -6%, TDP1 cell noCPT -27%, DT40 TDP1 CPT inconclusive and HT1080 IDH1KD tx 0%.
Screening O=C(CSc1c2c(nc3cc(Cl)ccc13)CCCC2)NCc1ccco1 returned HT1080NT lethal -19%, HepG2 viability -44%, TGFb inhibitor 18µM*, TDP1 cell noCPT 16µM*, DT40 TDP1 CPT 23µM* and HT1080 IDH1KD tx inconclusive.
For O=C(NC1CCN(Cc2ccccc2)CC1)c1ccccc1OCc1ccccc1Cl the results were HT1080NT lethal -29%, HepG2 viability -16%, TGFb inhibitor inconclusive, TDP1 cell noCPT inconclusive, DT40 TDP1 CPT 16µM* and HT1080 IDH1KD tx inconclusive.
`CCCCN(C(=O)c1ccc(N(C)S(=O)(=O)c2ccc(C)cc2)cc1)c1c(N)n(CC(C)C)c(=O)[nH]c1=O` gave HT1080NT lethal -1%, HepG2 viability -5%, TGFb inhibitor 7%, TDP1 cell noCPT -3%, DT40 TDP1 CPT -18% and HT1080 IDH1KD tx 0%.
`CCN(CC(=O)Nc1sc2c(c1C#N)CCCC2)Cc1nc2ccccc2c(=O)[nH]1` gave HT1080NT lethal -23%, HepG2 viability -23%, TGFb inhibitor -3%, TDP1 cell noCPT -9%, DT40 TDP1 CPT 1% and HT1080 IDH1KD tx -5%.
For Cc1ccc(Cl)cc1N1CCN(S(C)(=O)=O)CC1 the results were HT1080NT lethal -3%, HepG2 viability -3%, TGFb inhibitor -4%, TDP1 cell noCPT -16%, DT40 TDP1 CPT -18% and HT1080 IDH1KD tx 2%.
Screening CCC(Sc1ccc(Cl)cc1)C(=O)Nc1nnc(-c2cccc([N+](=O)[O-])c2)s1 (stereo not drawn) returned HT1080NT lethal 14%, HepG2 viability -2%, TGFb inhibitor 3%, TDP1 cell noCPT 13µM*, DT40 TDP1 CPT inconclusive and HT1080 IDH1KD tx 4%.
For C1=C(C(c2nnnn2C2CCCCC2)N2CCCCC2)COc2ccccc21 (stereo not drawn) the results were HT1080NT lethal 13%, HepG2 viability 5%, TGFb inhibitor 4%, TDP1 cell noCPT 16µM*, DT40 TDP1 CPT inconclusive and HT1080 IDH1KD tx -2%.
Screening COc1ccc(O)c(C(=O)c2cnc3c(c2)CN(C)C(=O)N3)c1 returned HT1080NT lethal -24%, HepG2 viability -10%, TGFb inhibitor -11%, TDP1 cell noCPT 18µM*, DT40 TDP1 CPT 18µM* and HT1080 IDH1KD tx -30%.
Screening Nc1ccn([C@@H]2O[C@H](CO)[C@@H](O)[C@H]2O)c(=O)n1 returned HT1080NT lethal -18%, HepG2 viability 4%, TGFb inhibitor -4%, TDP1 cell noCPT -1%, DT40 TDP1 CPT 2% and HT1080 IDH1KD tx 4%.
Screening CC(C)OCCCn1c(SCc2ccccc2C#N)nc2c(sc3ccccc32)c1=O returned HepG2 viability -21%, TGFb inhibitor -29%, TDP1 cell noCPT -1% and DT40 TDP1 CPT 9%.
For CC(=O)Nc1ccc(NC(=O)C(Cc2ccccc2)NC(=O)C2CCCCC2)cc1 (stereo not drawn) the results were HT1080NT lethal 28%, HepG2 viability 6%, TGFb inhibitor -4%, TDP1 cell noCPT -3%, DT40 TDP1 CPT -10% and HT1080 IDH1KD tx 9%.
`Nc1nc2ccccc2n1/N=C/c1ccc([N+](=O)[O-])s1` gave HT1080NT lethal -15%, HepG2 viability -41%, TGFb inhibitor inconclusive, TDP1 cell noCPT 2.9µM*, DT40 TDP1 CPT 2.1µM* and HT1080 IDH1KD tx inconclusive.
`COc1ccccc1-c1csc(C(O)c2ccccc2)n1` (stereo not drawn) gave HT1080NT lethal 28%, HepG2 viability -36%, TGFb inhibitor 17%, TDP1 cell noCPT inconclusive, DT40 TDP1 CPT 23µM* and HT1080 IDH1KD tx 10%.
c1ccc(COc2cccc(-c3cc4nc(NCCc5ccncc5)ccn4n3)c2)cc1 was read as HT1080NT lethal 18µM*, HepG2 viability -63%, TGFb inhibitor inconclusive, TDP1 cell noCPT 13µM*, DT40 TDP1 CPT 15µM* and HT1080 IDH1KD tx 23µM*.

High-throughput results: PubChem, National Center for Advancing Translational Sciences (NCATS)
